Columns and labels:
[1] = molecular target: T1, Mitogen-activated protein kinase 12 (Homo sapiens) (UniProt P53778); conditions: at 1 µM
T1 sequence (whole entry): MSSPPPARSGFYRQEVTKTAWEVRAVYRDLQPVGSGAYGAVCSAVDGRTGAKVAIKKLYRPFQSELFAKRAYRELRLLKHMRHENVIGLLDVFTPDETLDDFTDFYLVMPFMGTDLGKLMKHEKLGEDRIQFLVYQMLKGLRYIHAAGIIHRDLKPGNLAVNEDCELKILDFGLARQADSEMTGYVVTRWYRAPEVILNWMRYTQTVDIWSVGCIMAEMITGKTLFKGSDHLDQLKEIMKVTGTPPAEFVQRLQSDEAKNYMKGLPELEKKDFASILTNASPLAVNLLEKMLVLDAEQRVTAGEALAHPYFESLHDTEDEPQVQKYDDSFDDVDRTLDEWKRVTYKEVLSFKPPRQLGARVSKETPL

[2] = molecular target: T1, Mitogen-activated protein kinase 12 (Homo sapiens); conditions: at 10 µM

Compound | residual activity [1] | residual activity [2]
Cn1nc2c3c(cccc31)C(=O)c1ccccc1-2 | 99% | 96%
Cc1nc2cc3nc(-c4cccs4)cnc3cc2n1C | 114% | 100%
CCCCc1c(-c2ccc(OC)cc2)[nH]c2nccnc12 | 103% | 112%
CC(C)n1cnc2c(NCc3ccccc3)nc(NCCCO)nc21 | 100% | 101%
Nc1nc(Nc2ccc(S(N)(=O)=O)cc2)nn1C(=S)Nc1c(F)cccc1F | 56% | 69%
Cn1cnc2cc3c(Nc4cccc(Br)c4)ncnc3cc21 | 104% | 89%
Cc1ccc(S(=O)(=O)/C=C/C#N)cc1 | 92% | 92%
O=C(Nc1cccc(Nc2nccc(Nc3cccc(C(F)(F)F)c3)n2)c1)C1CC1 | 98% | 95%
COc1cc2nccc(Oc3ccc(NC(=S)NC(=O)c4ccccc4C)cc3)c2cc1OC | 99% | 94%
Cc1cccc(-c2[nH]c(C(C)(C)C)nc2-c2ccc3c(c2)OCO3)n1 | 104% | 100%
O=c1cc(-c2cccc3c2Sc2ccccc2S3)oc(N2CCOCC2)c1 | 104% | 101%
COc1cc2ncnc(Nc3ccc(Oc4ccccc4)cc3)c2cc1OC | 108% | 101%
Cc1ccc(NC2=CC(=O)c3sc(C)nc3C2=O)cc1 | 87% | 102%
Oc1cccc(-c2nc(N3CCOCC3)c3oc4ncccc4c3n2)c1 | – | 86%
Cc1nc(-c2ccccc2)c(-c2ccncc2)o1 | 106% | 103%
O=C(O)/C=C/c1cc(Br)c(Br)c(Br)c1Br | 110% | 90%
CN(C)CCCn1cc(C2=C(c3c[nH]c4ccccc34)C(=O)NC2=O)c2ccccc21 | 125% | 131%

From ChEMBL document CHEMBL2218924, “A broad activity screen in support of a chemogenomic map for kinase signalling research and drug discovery” (Biochem J, 2013)
